Source: PubChem
Only a selection was taken, and hits are over-represented in it overall.
IDE exosite inh = insulin-degrading enzyme (human) exo-site inhibition. hit rate 6.3% among 17,000. P14735. z-score at 20 µM. purified IDE, FL-6b probe fluorescence polarization; hits give low values. AID 1259349;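 active = z-score of -3 or lower, meaning strong loss of probe binding signal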;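 also: His-tagged human IDE residues 42-1019 made in E. coli with 30 nM FL-6b probe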
Target sequence (P14735 42-1019 limits assumed): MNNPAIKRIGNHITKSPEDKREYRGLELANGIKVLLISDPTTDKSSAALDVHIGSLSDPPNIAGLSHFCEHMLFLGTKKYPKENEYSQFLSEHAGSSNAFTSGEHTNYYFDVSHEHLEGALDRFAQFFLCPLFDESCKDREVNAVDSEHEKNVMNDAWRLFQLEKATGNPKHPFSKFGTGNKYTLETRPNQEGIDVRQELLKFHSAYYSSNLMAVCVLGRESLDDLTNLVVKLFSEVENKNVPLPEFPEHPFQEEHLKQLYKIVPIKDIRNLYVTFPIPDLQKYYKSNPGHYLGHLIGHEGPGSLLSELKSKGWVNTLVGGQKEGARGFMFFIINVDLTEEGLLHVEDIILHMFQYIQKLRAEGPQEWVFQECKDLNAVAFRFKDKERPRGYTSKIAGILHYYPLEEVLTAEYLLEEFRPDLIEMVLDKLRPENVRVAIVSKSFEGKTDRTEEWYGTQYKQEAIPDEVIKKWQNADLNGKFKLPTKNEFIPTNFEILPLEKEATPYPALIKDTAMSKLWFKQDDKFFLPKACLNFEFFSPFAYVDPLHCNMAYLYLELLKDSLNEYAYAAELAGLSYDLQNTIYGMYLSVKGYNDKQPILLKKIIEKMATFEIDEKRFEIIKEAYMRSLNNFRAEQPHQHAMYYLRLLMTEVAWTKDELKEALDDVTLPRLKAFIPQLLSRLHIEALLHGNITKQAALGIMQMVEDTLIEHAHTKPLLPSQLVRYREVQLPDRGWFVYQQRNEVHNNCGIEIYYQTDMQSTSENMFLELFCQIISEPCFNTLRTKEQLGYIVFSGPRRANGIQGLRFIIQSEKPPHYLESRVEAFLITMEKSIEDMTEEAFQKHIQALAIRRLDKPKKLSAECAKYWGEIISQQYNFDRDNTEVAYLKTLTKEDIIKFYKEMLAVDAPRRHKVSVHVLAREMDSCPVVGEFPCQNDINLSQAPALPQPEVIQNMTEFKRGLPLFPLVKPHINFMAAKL
Active calls of the source: *.

CCCC(=O)N1CCC2(CC1)CN(Cc1ccc(Cl)cc1)[C@@H](CO)c1[nH]c3cc(OC)ccc3c12 was read as IDE exosite inh -1.7.
O=C(NC1CCCCC1)N1CC(=O)N2[C@H](CO)[C@@H](c3ccc(/C=C/c4ccccc4)cc3)[C@H]2C1 was read as IDE exosite inh -4.4*.
O=C(C[C@H]1CC[C@@H]2[C@H](COC[C@H](O)CN2S(=O)(=O)c2cccc(F)c2)O1)NCc1ccncn1 was read as IDE exosite inh 2.1.
For O=C(c1ccccc1F)N1CC(=O)N2[C@@H](CO)[C@H](c3ccc(-c4ccccc4)cc3)[C@@H]2C1 the results were IDE exosite inh -1.2.
For COc1ccc(-c2ccc(C3[C@H]4CNC[C@@H]3N4C(=O)NC3CCCC3)cc2)cc1 (stereo not given in full) the results were IDE exosite inh 3.
Screening O=C(CC1CC1)N1CC(=O)N2[C@H](C1)[C@H](c1ccc(C#Cc3ccccc3)cc1)[C@@H]2CO returned IDE exosite inh -16*.
`Cc1cccc(-c2ccc([C@H]3[C@@H](CO)N4CCCCN(Cc5cccnc5)C[C@@H]34)cc2)c1` gave IDE exosite inh -1.8.
Screening O=C(Nc1ccccc1F)N1CC(=O)N2[C@H](C1)[C@@H](c1ccc(-c3ccc(F)cc3)cc1)[C@@H]2CO returned IDE exosite inh -1.3.
Screening CCS(=O)(=O)N1CCCCN2[C@H](C1)[C@@H](c1ccc(-c3ccccc3C)cc1)[C@@H]2CO returned IDE exosite inh -8.8*.
COc1cccc(-c2ccc([C@H]3[C@H](CO)N4C(=O)CN(C(=O)NC(C)C)C[C@@H]34)cc2)c1 was read as IDE exosite inh -6.9*.
`Cc1ccccc1-c1ccc([C@H]2[C@H]3CN(C(=O)Nc4ccc(F)cc4)CCCCN3[C@H]2CO)cc1` gave IDE exosite inh 3.4.
`COc1cccc(-c2ccc([C@H]3[C@@H](CO)N4C(=O)CNC[C@@H]34)cc2)c1` gave IDE exosite inh -0.63.
For O=C(c1ccccc1F)N1CC2(C1)[C@H](c1ccccc1)[C@@H](CO)N2CC1CCOCC1 the results were IDE exosite inh -0.62.
`CO[C@@H]1CN(C)C(=O)c2ccc(NS(C)(=O)=O)cc2OC[C@H](C)N(CC2CC2)C[C@@H]1C` gave IDE exosite inh 0.6.
Screening O=C1CN(Cc2ccccc2)C[C@@H]2[C@@H](c3ccc(-c4ccccc4F)cc3)[C@@H](CO)N12 returned IDE exosite inh -4.7*.
CN(C)CC#Cc1ccc([C@H]2[C@H]3CN(C(=O)c4ccccc4)CC(=O)N3[C@H]2CO)cc1 was read as IDE exosite inh 1.7.
Screening O=C(C1CCC1)N1CC(=O)N2[C@H](CO)[C@@H](c3ccc(C#Cc4cccc(F)c4)cc3)[C@H]2C1 returned IDE exosite inh -6.9*.
CC(C)C#Cc1ccc([C@H]2[C@H]3CN(C(=O)Cc4cccnc4)CC(=O)N3[C@H]2CO)cc1 was read as IDE exosite inh 3.7.
O=C(Nc1cccc(F)c1)N1CC(=O)N2[C@H](C1)[C@H](c1ccc(Br)cc1)[C@@H]2CO was read as IDE exosite inh 0.76.
For CCS(=O)(=O)N1CCCCN2[C@@H](CO)[C@H](c3ccc(-c4ccccc4F)cc3)[C@@H]2C1 the results were IDE exosite inh 3.1.
For COc1ccc([C@@H]2CC=CC[C@@H](C)Oc3ccccc3C(=O)N(C)[C@@H](C(C)C)C(=O)N2)c(OC)c1 (mixture of isomers) the results were IDE exosite inh -0.61.
COc1cccc(C(=O)Nc2ccc3c(c2)C(=O)N(C)[C@@H]2CC[C@H](CC(=O)N[C@@H](C)c4ccccc4)O[C@H]2CO3)c1 was read as IDE exosite inh 0.24.
CCC(=O)N1CC(=O)N2[C@H](CO)[C@H](c3ccc(-c4ccccc4C)cc3)[C@@H]2C1 was read as IDE exosite inh -8*.
CNC(=O)C[C@H]1CC[C@H]2[C@H](COc3ccc(NS(=O)(=O)c4ccc(F)cc4)cc3C(=O)N2C)O1 was read as IDE exosite inh -0.44.
Screening COCC(=O)Nc1ccc2c(c1)C(=O)N(C)C[C@H](OC)[C@H](C)CN(C(=O)c1ccncc1)[C@H](C)CO2 returned IDE exosite inh 0.37.
`COc1ccccc1-c1ccc([C@@H]2[C@H]3CN(S(=O)(=O)c4cn(C)cn4)CCCCN3[C@H]2CO)cc1` gave IDE exosite inh -8.4*.
`CCCNC(=O)N1[C@H](CO)[C@H](c2ccccc2)[C@@H]1CNC(=O)C1CCCCC1` gave IDE exosite inh 2.3.
CCC(=O)NC[C@H]1N[C@H](CO)[C@@H]1c1ccc(-c2cccc(C#N)c2)cc1 was read as IDE exosite inh 3.
CS(=O)(=O)N1CCCCN2[C@@H](CO)[C@@H](c3ccc(C4=CCCC4)cc3)[C@@H]2C1 was read as IDE exosite inh 0.72.
Screening C[C@@H]1CCCCO[C@H](CN(C)CC2CCCCC2)[C@H](C)CN([C@H](C)CO)C(=O)c2cc(NS(C)(=O)=O)ccc2O1 returned IDE exosite inh 2.2.
`COc1ccc(C#Cc2ccc([C@@H]3[C@@H](CO)N4CCCCN(C(=O)Nc5ccccc5F)C[C@H]34)cc2)cc1` gave IDE exosite inh 1.8.
Screening Cc1ccccc1-c1ccc([C@@H]2[C@H](CO)N3CCCCN(C(=O)NC4CCCC4)C[C@@H]23)cc1 returned IDE exosite inh -19*.
CN(C)CC#Cc1ccc([C@H]2[C@@H](CO)N3CCCCN(C(=O)Nc4ccc(F)cc4)C[C@@H]23)cc1 was read as IDE exosite inh 1.
`COc1ccccc1NC(=O)N1CCCCN2[C@H](CO)[C@H](c3ccc(C#Cc4ccccc4)cc3)[C@H]2C1` gave IDE exosite inh -0.26.
For O=C(c1cnccn1)N1CC(=O)N2[C@H](CO)[C@@H](c3ccc(-c4ccc(F)cc4)cc3)[C@@H]2C1 the results were IDE exosite inh 2.6.
Screening CO[C@H]1CN(C)C(=O)c2cc(NC(=O)NC(C)C)ccc2OC[C@@H](C)N(C(=O)CN(C)C)C[C@@H]1C returned IDE exosite inh 0.47.
Screening O=C(Nc1ccccc1)N1CC(=O)N2[C@H](CO)[C@H](c3ccc(C#Cc4cccnc4)cc3)[C@H]2C1 returned IDE exosite inh 0.69.
O=C(c1ccncc1)N1CC(=O)N2[C@H](C1)[C@@H](c1ccc(-c3ccccc3)cc1)[C@@H]2CO was read as IDE exosite inh -6.8*.
COCC#Cc1ccc([C@H]2[C@@H](CO)N3C(=O)CN(C(=O)Nc4ccccc4F)C[C@H]23)cc1 was read as IDE exosite inh 1.5.
For O=C(c1ccc2c(c1)OCO2)N1CC(=O)N2[C@H](CO)[C@@H](c3ccc(C#Cc4ccccc4)cc3)[C@H]2C1 the results were IDE exosite inh 2.9.
For CC(=O)N1CCCCN2[C@H](C1)[C@H](c1ccc(-c3cccc(C)c3)cc1)[C@@H]2CO the results were IDE exosite inh -5.3*.
`C[C@H]1CNC(=O)[C@@H](Cc2ccc(C(F)(F)F)cc2)CCn2nncc2COC1` gave IDE exosite inh -1.1.
For O=C(c1ccc(F)cc1)N1CCCCN2[C@H](CO)[C@H](c3ccc(/C=C/c4ccccc4)cc3)[C@@H]2C1 the results were IDE exosite inh 6.9.
`C[C@@H]1CC(=O)NCC/C=C\C[C@H](c2cccc(Cl)c2)NC1=O` gave IDE exosite inh -0.051.
For O=C(c1ccncc1)N1CC(=O)N2[C@H](CO)[C@@H](c3ccc(/C=C/c4ccccc4)cc3)[C@H]2C1 the results were IDE exosite inh -1.2.
O=C(Nc1ccccc1F)N1CC(=O)N2[C@H](CO)[C@H](c3ccc(C#Cc4ccccc4)cc3)[C@H]2C1 was read as IDE exosite inh -1.9.
